From PubChem
TEAD-YAP inh – TEAD-YAP interaction inhibition; HEK-TIYL cells, TEAD-Gal4/YAP UAS-luciferase luminescence; inhibition, % at 9.12 µM; 640,000 tested, 1.4% active; in the data active means inhibition above about 32%
FBW7 act – human FBW7 E3 ligase activation, primary screen; Q969H0; AlphaScreen FBW7–phospho-cyclin E peptide binding, activator screen; normalized activity (activation), % at 26.1 µM; 650,000 tested, 0.13% active; AID 1259310; in the data active means normalized activity above about 1.9%;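 further: purified mutant Fbw7 with reduced substrate affinity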
Target sequence (Q969H0 whole entry, looked up): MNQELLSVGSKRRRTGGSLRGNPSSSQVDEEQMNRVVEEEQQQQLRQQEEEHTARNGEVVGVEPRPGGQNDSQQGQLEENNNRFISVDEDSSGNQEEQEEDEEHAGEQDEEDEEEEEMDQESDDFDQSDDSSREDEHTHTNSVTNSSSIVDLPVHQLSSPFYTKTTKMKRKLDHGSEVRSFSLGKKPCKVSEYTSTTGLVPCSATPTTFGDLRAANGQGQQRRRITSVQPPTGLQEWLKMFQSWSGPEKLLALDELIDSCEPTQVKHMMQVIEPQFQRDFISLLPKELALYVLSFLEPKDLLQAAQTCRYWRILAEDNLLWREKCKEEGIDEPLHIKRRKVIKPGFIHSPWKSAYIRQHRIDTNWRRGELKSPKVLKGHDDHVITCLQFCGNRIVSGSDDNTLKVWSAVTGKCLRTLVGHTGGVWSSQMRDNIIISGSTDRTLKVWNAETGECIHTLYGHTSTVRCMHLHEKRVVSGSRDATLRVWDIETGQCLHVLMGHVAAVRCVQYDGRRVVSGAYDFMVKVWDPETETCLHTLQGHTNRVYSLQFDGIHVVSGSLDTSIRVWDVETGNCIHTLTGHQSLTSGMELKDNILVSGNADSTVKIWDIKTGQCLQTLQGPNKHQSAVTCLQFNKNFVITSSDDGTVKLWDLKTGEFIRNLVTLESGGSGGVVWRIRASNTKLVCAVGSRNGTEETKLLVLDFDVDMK
MITF inh – inhibitors of human MITF. O75030. AlphaScreen MITF homodimerization, bead proximity signal. inhibition, % at 2.6 µM. 650,000 tested, 0.91% active. AID 1259374; in the data active means inhibition above about 50%
GPR151 activ – human GPR151 activation; Q8TDV0; PathHunter beta-arrestin GPR151 cells, luminescence; activation, % at 11.2 µM; 650,000 tested, 1% active; AID 1508602; in the data active means activation above about 4.9%
Large screens that a line does not name were inactive. This is a sample that favours compounds with a hit; in the whole collection about 3.5% have one here.

O=C(c1cccc(OC2CCN(CC3CC=CCC3)CC2)c1)N1CCOCC1 (stereo not given)	none
COc1ccc(CC2(C)OC(c3cccs3)=NN2C(C)=O)cc1 (stereo not given)	TEAD-YAP inh 36.3
COC(=O)c1ccc(CSc2nc(C)cc(=O)[nH]2)cc1	none
O=C(c1ccc(S(=O)(=O)c2ccc(Br)cc2)c([N+](=O)[O-])c1)N1CCCCCC1	TEAD-YAP inh 35
COc1cccc(C(=O)Nc2ccc(O)c(C)c2)c1	TEAD-YAP inh 84
Nc1[nH]ncc1-c1ccc(NC(=O)C2COc3ccc(F)cc3C2)cc1 (stereo not given)	TEAD-YAP inh 47
O=C(Nc1ccc(F)cc1)N[C@H]1C[C@H]2C(=O)N[C@@H](CC3CCCCC3)C(=O)N2C1	none
COC(=O)C1=C(C)Nc2nnnn2C1c1ccc(OC)cc1 (stereo not given)	none
O=C(c1cc(COc2cccc3cnccc23)on1)N1CCN(C(=O)c2cccs2)CC1	TEAD-YAP inh 42.8
CC(C)CCCC(C)Nc1ncnc2sccc12 (stereo not given)	TEAD-YAP inh 48
CN(C)c1nc2nonc2nc1Nc1cccc(Cl)c1	TEAD-YAP inh 75
NNC(=O)c1[nH]c2ccccc2c1Cl	TEAD-YAP inh 47
N#C/C(=C/c1ccc(N2CCOCC2)o1)c1cccc(F)c1	none
CC(/C=N\NC(=O)c1ccccn1)=C\c1ccccc1	TEAD-YAP inh 34.0
COc1ccc(-c2nc(Nc3ccc(N4CCOCC4)cc3)c3ncn(-c4ccsc4)c3n2)cc1	TEAD-YAP inh 38
COc1ccc(C2C=C(c3cccc(Br)c3)Nc3nnnn32)cc1OC (stereo not given)	none
COc1cc(Br)cc(/C=N/NC(=O)c2ccccc2O)c1O	TEAD-YAP inh 72
Cc1ccc2cc(-c3cccs3)[nH]c2c1	none
O=C(COC(=O)c1cc(-c2ccco2)nc2ccccc12)c1ccc[nH]1	none
COc1ccccc1-c1nc(Cn2cnc3cc(C)c(C)cc32)no1	TEAD-YAP inh 32.7
CCSc1nc(O)cc(=O)n1-c1ccccc1OC	none
COc1cc2nc(Nc3nc4ccccc4n3C)nc(NCc3cccc(C(F)(F)F)c3)c2cc1OC	TEAD-YAP inh 38.8
OC(c1cccnc1)c1ccc2c(c1)CN(C/C=C/c1ccco1)CCO2 (stereo not given)	none
CCOc1ccc2c(c1)N(S(=O)(=O)c1ccc(NC(C)=O)cc1)C(C)(C)C=C2C	TEAD-YAP inh 73.1
O=C(Nc1nc2ccc(Cl)cc2s1)c1cccc2ccccc12	none
O=C(CCl)NCc1c(Cl)cccc1-n1cccc1	TEAD-YAP inh 35
O=C(/C=C/c1cccs1)c1ccc(F)cc1	none
COc1cc(Nc2nc(-c3ccc(C(N)=O)cc3)nc3c2ncn3-c2ccsc2)cc(OC)c1OC	TEAD-YAP inh 54
CN1CCN(Cc2cc(COCc3ccccc3)c3cccnc3c2O)CC1	TEAD-YAP inh 73.8, MITF inh 100.5
Nc1c(C(=O)NC2CC2)sc2nc(-c3ccc4c(c3)OCO4)ccc12	TEAD-YAP inh 42
O=C(c1ncn[nH]1)N1CCN(c2ccc([N+](=O)[O-])c(NCc3ccc(Cl)cc3)c2)CC1	FBW7 act 3.9
Cc1ccccc1/C=C1\SC(=S)N(CCCC(=O)O)C1=O	TEAD-YAP inh 45
COc1ccc(-c2nc3ncnc(NCCc4ccc(O)cc4)c3[nH]2)cc1	TEAD-YAP inh 59
CN(C)c1ccc(-c2ccc3ccccc3n2)cc1	TEAD-YAP inh 76
COC(=O)c1ccc(/C=N/NC(=O)c2ccoc2C)cc1	TEAD-YAP inh 35.5
O=C(NCc1cccc(C(F)(F)F)c1)c1cccc(NCc2ccc3c(c2)OCO3)n1	none
CCC(C)NC(=O)c1cnn2c(C(F)F)cc(-c3ccccc3)nc12 (stereo not given)	none
COC(=O)N/N=C/c1cc(C)n(-c2ccc(I)cc2)c1C	none
COc1ccccc1/C=C1/SC(=S)N(CCCC(=O)O)C1=O	TEAD-YAP inh 46
Cc1ccc(/C=N/NC(=O)C2COc3ccccc3O2)cc1 (stereo not given)	TEAD-YAP inh 51
O=C1C(=O)N(Cc2cccc3ccccc23)c2ccc(Br)cc21	none
Nc1ncc(-c2ccncc2)nc1NCc1ccccc1	none
CCCCc1ccc(C2=N/C(=C\c3ccc(F)cc3)C(=O)N2c2ccc(Cl)cc2C)cc1	none
COc1ccc2cc3c(N)[nH]nc3nc2c1	TEAD-YAP inh 80
Cc1ccc(OCC(=O)NC(=S)Nc2ccccn2)c(Br)c1	TEAD-YAP inh 88
O/N=C(\C=C\c1ccccc1)c1ccccc1	none
Clc1cccc(Nc2nc3nonc3nc2N2CCCCC2)c1	TEAD-YAP inh 43
COc1cc(/C=C2/C=C(c3ccc(C)cc3)OC2=O)ccc1C	TEAD-YAP inh 32.4
NC(=O)C1CCN(C(=O)CCC2Nc3c4ccccc4nc(=S)n3C2=O)CC1 (stereo not given)	none
COc1cc(C(=O)N/N=C/c2cc(Br)cc(Cl)c2O)cc(OC)c1OC	TEAD-YAP inh 58
CC(=O)Nc1cccc(NC(=O)c2cn(-c3ccc(C)c(C)c3)c(=O)c3ccccc23)c1	TEAD-YAP inh 44.3
CCOC(=O)c1ccccc1NC(=O)c1cc2c(=O)oc3ccccc3c2s1	none
CC(=O)Nc1ccc(C(=O)Nc2ccc(CC(=O)O)cc2)cc1	none
O=C(c1cc([N+](=O)[O-])ccc1Cl)N1CCN(c2cccc(Cl)c2)CC1	TEAD-YAP inh 32
COc1cc(NC(=O)c2cc(-c3cccs3)on2)cc(OC)c1OC	TEAD-YAP inh 36
Cc1nnc(N/N=C/c2c(O)ccc3ccccc23)[nH]c1=O	TEAD-YAP inh 89
Cc1c(C(=O)Nc2cccc(C(=O)O)c2)cccc1[N+](=O)[O-]	FBW7 act 3.5
Cc1ccc2nc(C(F)(F)F)c(C#N)c(N)c2c1	TEAD-YAP inh 45
COc1ccc(C2(C(=O)NC(C)c3nc(-c4cccnc4)n[nH]3)CC2)cc1 (stereo not given)	TEAD-YAP inh 51
O=C(Nc1ccc(Cl)cc1Cl)c1cc(F)ccc1[N+](=O)[O-]	TEAD-YAP inh 76
COc1ccc(C2(C)NC(=O)N(CC(=O)NC3CCCCC3)C2=O)cc1 (stereo not given)	none
CCOc1ccc(NC(=O)C2=C(C)NC(=O)NC2c2ccc(Cl)cc2Cl)cc1 (stereo not given)	TEAD-YAP inh 40.3
COc1ccccc1CNC(=O)c1cnn2c(C)c(Cc3ccc(F)cc3)c(C)nc12	none
CC(=O)Oc1ccc2c(C(F)(F)F)cc(=O)oc2c1C	none
CCc1ccc(OCCNC(=O)c2ccco2)cc1	none
COc1ccc(C2CC(=O)C=C(Nc3ccc(Cl)cc3)C2)cc1 (stereo not given)	none
Cc1cc(C(=O)CSc2nnc3ccccn23)c(C)n1C1CCCCC1	TEAD-YAP inh 60
Cc1cccc(CN2CCN(C(=O)c3ccccc3F)CC2)c1	none
Cc1ccc(C(=O)c2sc3nc(C)ccc3c2N)c(C)c1	TEAD-YAP inh 37.0
Cn1c(SCC2CCCO2)nnc1-c1ccccc1O (stereo not given)	TEAD-YAP inh 61.1
O=C(c1ccc(S(=O)(=O)c2ccc(Br)cc2)c([N+](=O)[O-])c1)N1CCCCC1	TEAD-YAP inh 37
Cn1c2c(c(=O)n(C)c1=O)C(C(F)(F)F)(C(F)(F)F)N=C(c1ccccc1)N2	none
